In the supplement of paper PMC13380429:

Test system: Vero E6 infected with SARS-CoV-2
Assay: inhibition of SARS-CoV-2 cytopathic effect; higher = more antiviral protection, active = above 15
Conditions: 48 h

Measured: inhibition of SARS-CoV-2 cytopathic effect

O=C(CCCCCCNC(=O)c1cnc(N(c2ccccc2)c2ccccc2)nc1)NO
inactive: 1 nM -0.34% | 8.33 nM -1.04% | 100 nM 2.13% | 833.33 nM -4.05% | 10000 nM -10.5%

CCC(CC)(NC(=O)C(C)C)C(=O)N[C@@H](CCCNC(=N)N)C(=O)NC1(C(=O)NC(c2ccc(F)cc2)c2ccc(F)cc2)CCCC1
inactive: 1 nM -0.92% | 8.33 nM -1.15% | 100 nM -1.6% | 833.33 nM 0.7% | 10000 nM -3.48%

O=C(O)[C@H](Cc1ccc(Nc2nccc3ccncc23)cc1)NC1=C(Br)C(=O)C12CCCCC2
inactive: 1 nM 0.12% | 8.33 nM 0.67% | 100 nM -0.71% | 833.33 nM -0.14% | 10000 nM 2.62%

C[C@@](Cc1ccc(O)c(O)c1)(NN)C(=O)O [carbidopa]
inactive: 1 nM -5% | 8.33 nM -1.47% | 100 nM -3.59% | 833.33 nM -2.28% | 10000 nM -0.52%

CC(=O)Nc1ccc(S(=O)(=O)c2ccc(NC(C)=O)cc2)cc1 [acedapsone]
inactive: 1 nM -1.54% | 8.33 nM -3.01% | 100 nM -3.82% | 833.33 nM -1.51% | 10000 nM 5.34%

O=C(O)Cc1cccnc1C(=O)O [homoquinolinic-acid]
inactive: 1 nM 3.71% | 8.33 nM -1.17% | 100 nM -11.5% | 833.33 nM 1.81% | 10000 nM 1.14%

O=Nc1c(-c2c(O)[nH]c3cc(Br)ccc23)[nH]c2ccccc12 [GSK-3-inhibitor-IX]
inactive: 1 nM -0.14% | 8.33 nM 0.68% | 100 nM 1.64% | 833.33 nM 13.8% | 10000 nM -4.11%
